From PubChem
Shiga inhibitor: A qHTS for Small Molecule Inhibitors of Shiga Toxin | Vero cells, Shiga toxin protein synthesis inhibition reporter | inhibition, % at 38.7 µM | actives 9.2% (n = 290,000) | AID 2315, 2010; in the data active = inhibition mostly above about 28%, no sharp cut-off; inactive = mostly below about 43%; note: 0% is about no effect
Cycloheximide cs: Cycloheximide Counterscreen for Small Molecule Inhibitors of Shiga Toxin; max response, %; actives 12% (n = 300,000); cell reporter, cycloheximide protein synthesis inhibition counterscreen; in the data active = max response mostly above about 13%, no sharp cut-off; inactive = mostly below about 14%; note: read at 38.3 µM for the half of the compounds with a filed dose; 0% is about no effect
NS1 function inh: qHTS Assay for Inhibitors of Influenza NS1 Protein Function | actives 0.4% (n = 270,000) | Potency, µM (titrated, usually from 46.1 µM), for the others: at the highest dose activity, positive = more growth; note: potency is the fitted concentration of half-maximal effect; actives are rising curves; nearly all actives have a fitted effect of over 50% in size
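Read-out: OD600 growth recovery of NS1-expressing budding yeast. Cells grown overnight at 30C in -URA glucose medium, washed, resuspended and diluted 1:100 in 2% galactose assay medium, pH 6.0. Same strain lacking NS1 served as positive control.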
TbPYK inhibitor: qHTS of Trypanosoma Brucei Inhibitors; TbPYK enzyme, Kinase-Glo Plus ATP luminescence, 45 min; Potency, µM (top dose mostly 76.8 µM), without a hit: at the top dose activity, negative = inhibition, hits mostly inhibitors; AID 624173, 2012; actives 0.12% (n = 410,000); pyruvate kinase (Trypanosoma brucei), Q57TT1; active = well fitted curve in the direction sought with a large enough effect; inconclusive = small, poorly fitted or top-dose-only effect, or another doubt; inactive = no such curve, though single readings can be large; an effect the other way counts as inactive or inconclusive; note: potency is the fitted concentration of half-maximal effect; % is set by controls: 0 for no effect and ±100 for the full control effect; nearly all actives have a fitted effect of over 50% in size
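TbPYK + substrate in 50 mM TEA pH 7.2, 100 mM KCl, 10 mM MgCl2, 0.05% BSA, 0.01% Tween-20; cpd pinned; ADP 130 uM final; 45 min RT; Kinase-Glo Plus 10 min; luminescence endpoint.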
SARS PLP yeast: qHTS of Yeast-based Assay for SARS-CoV PLP; actives 0.19% (n = 330,000); AID 485353, 2010; S. cerevisiae expressing SARS-CoV PLpro, growth rescue; Potency, µM (doses to about 32.9 µM), for the others: at the top dose activity, positive = growth rescue, usual class: activators; note: potency is the fitted concentration of half-maximal effect; 0% is about no effect; nearly all actives have a fitted effect of over 55% in size
LmPK inhibitor: qHTS Assay for Inhibitors of Leishmania Mexicana Pyruvate Kinase (LmPK) | actives 0.37% (n = 290,000) | Potency, µM (series often up to 57.5 µM), inactives show top-dose activity change, negative = inhibition, hits mostly inhibitors | Q27686 | AID 1721, 2009 | purified LmPK, Kinase-Glo ATP luminescence, 1 h; active = well fitted curve in the direction sought with a large enough effect; inconclusive = small, poorly fitted or top-dose-only effect, or another doubt; inactive = no such curve, though single readings can be large; an effect the other way counts as inactive or inconclusive; note: potency is the fitted concentration of half-maximal effect; % is set by controls: 0 for no effect and ±100 for the full control effect
Target sequence (Q27686 whole entry, looked up): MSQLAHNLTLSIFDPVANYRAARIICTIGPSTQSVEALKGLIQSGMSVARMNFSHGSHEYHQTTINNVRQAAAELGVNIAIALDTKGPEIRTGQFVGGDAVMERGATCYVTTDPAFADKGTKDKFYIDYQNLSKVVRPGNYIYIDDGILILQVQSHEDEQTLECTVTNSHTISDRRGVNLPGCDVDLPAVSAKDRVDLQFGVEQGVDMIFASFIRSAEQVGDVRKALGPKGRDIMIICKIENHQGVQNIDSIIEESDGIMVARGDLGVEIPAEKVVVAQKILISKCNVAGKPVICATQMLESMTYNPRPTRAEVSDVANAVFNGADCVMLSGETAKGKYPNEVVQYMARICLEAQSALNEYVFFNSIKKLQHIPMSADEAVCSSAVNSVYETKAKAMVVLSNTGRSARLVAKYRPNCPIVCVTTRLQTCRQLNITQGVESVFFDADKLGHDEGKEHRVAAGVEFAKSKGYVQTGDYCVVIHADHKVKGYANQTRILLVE
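Purified LmPK (0.1 nM) with 0.5 mM PEP and 0.1 mM ADP in imidazole buffer pH 7.2 with MgCl2/KCl, 1 h at room temperature. ATP formed was read by luciferase luminescence and normalized to no-enzyme and uninhibited controls.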
An asterisk follows results filed as active; ? = inconclusive; · = not tested or not shown; + = active, no number. Only a selection was taken, and hits are over-represented in it overall. Unless noted, calls come from the whole dose curve.

SMILES	Shiga inhibitor	Cycloheximide cs	NS1 function inh	TbPYK inhibitor	SARS PLP yeast	LmPK inhibitor
O=C(NC(=S)NCC1CCCO1)c1ccc(Br)o1 (configuration not stated)	67	30*	2%	-8%	0%	0%
CN(C)CC1CCn2c(c(C3=C(c4cn(C)c5ccccc45)C(=O)NC3=O)c3ccccc32)C1 (configuration not stated)	-12	-10	·	·	·	·
CCC(=O)Nc1nc2ccc(S(C)(=O)=O)cc2s1	25	14	2%	2%	6%	0%
COc1ccc(OC)c(NC(=O)N2CCc3ccccc3C2)c1	10	16	-16%	0%	5%	-17%
COC(=O)CC1C(=O)NCCN1Cc1cn(-c2ccc(C)cc2)nc1-c1cccc(C)c1 (configuration not stated)	46*	20*	4%	1%	1%	2%
O=C(NNc1nc2cc3c(cc2s1)OCCO3)c1ccccc1	146*	36*	3%	-12%	1%	1%
CCC1(c2ccccc2)NC(=O)N(CC(=O)NCCN2C(=O)S/C(=C\c3cccnc3)C2=O)C1=O (configuration not stated)	·	·	·	-3%	-7%	·
N#Cc1ccsc1NC(=O)COC(=O)c1ccc2ccccc2c1	+	54*	17%	11%	-6%	1%
O=C(CCSCc1ccccc1F)NCc1ccc(F)cc1	2	0	-10%	0%	-1%	-3%
CCC1NC(=O)c2ccccc2N1c1cccc(Cl)c1 (configuration not stated)	·	·	·	0%	·	·
CCC(=O)Nc1ccc2oc(-c3ccccc3Br)nc2c1	122*	49*	-154%	-4%	-26%	1%
C=CCNc1nc(-c2c(C)nc3sccn23)cs1	50*	25*	-68%	-2%	-25%	0%
O=C(Nc1cccc(F)c1)N1CC[C@@]2(CCCN(S(=O)(=O)c3ccccc3)C2)C1	·	·	·	6%	·	·
Cc1ccccc1-n1c(C)cc(/C=N/NC(=O)c2ccncc2)c1C	68*	36*	3%	-4%	-1%	1%
Cc1ccc(C)n1-c1ccc(C(=O)Nc2ccccc2F)cc1	102*	57*	·	-5%	-2%	-6%
O=C(COc1ccc(Cl)cc1)Nc1ccc2c(c1)C(=O)NC2=O	21	6	7%	-3%	0%	-10%
Cc1ccc2nc(-c3ccc(NC(=O)COC(=O)c4cncc(Br)c4)cc3)sc2c1	64*	39*	4%	-5%	-8%	3%
CCC(=O)Nc1ccc(NC(=O)Cc2ccccc2)cn1	-3	-4	-4%	-6%	6%	-4%
C=CCn1c(O)c(N=NC(=O)CNC(=O)Cc2ccccc2)c2ccccc21	-10	4	8%	-1%	8%	1%
Fc1cccc(Cl)c1Cn1ncc2ccccc21	31*	28*	2%	6%	0%	-6%
O=C(/C=C/Nc1ccc(F)c(Cl)c1)c1ccccc1	59*	44*	-6%	-5%	11%	-1%
COc1cccc(C(=O)c2sc(NC(C)C)nc2N)c1	51*	36*	7%	-2%	-5%	1%
Cc1ccnc(NC(=O)c2ccc(N3C(=O)CCC3=O)cc2)c1	49*	45*	5%	-2%	-12%	-23%
CCC(=O)Nc1cccc(NC(=S)NC(=O)c2cccs2)c1	110*	40*	4%	-5%	-4%	-1%
COc1ccc(NC(=S)N(C)CC2COc3ccccc3O2)cc1 (configuration not stated)	73*	24*	-3%	1%	-1%	-2%
SMILES	Shiga inhibitor	Cycloheximide cs	NS1 function inh	TbPYK inhibitor	SARS PLP yeast	LmPK inhibitor
CC(=O)Nc1ccc(NC(=O)CCCc2c[nH]c3ccccc23)cc1	-19	1	7%	1%	0%	-3%
COc1cccc(/C=N/NC(=O)c2cnn(-c3ccccc3)c2N)c1	72*	46*	0%	-1%	1%	-22%
S=C(c1ccccc1)N1CCSCC1	3	-2	8%	0%	0%	5%
CCC(c1n[nH]c(=S)n1-c1ccccc1)N(C)C (configuration not stated)	-8	-4	-8%	?	-3%	-22%
O=C(COc1ccc(Br)cc1Br)NC1CCS(=O)(=O)C1 (configuration not stated)	·	·	·	1%	-5%	·
C=CCn1c(N)c(C(=O)Nc2ccccc2OC)sc1=S	-10	-3	-19%	-17%	-21%	2%
COc1ccccc1-c1nnc(SCc2ccccn2)n1C	1	7	-8%	-4%	0%	1%
Cc1cccc(OCCn2c(=O)n(C)c3ccccc32)c1	115*	67*	-111%	-10%	-9%	7%
Cc1ccc(C(=O)Nc2nnc(S(=O)(=O)N3c4ccccc4CC3C)s2)cc1 (configuration not stated)	·	·	·	-3%	·	·
Nc1cccc(C(=O)Nc2ccc(N)cc2Cl)c1	24	15	-3%	0%	-6%	6%
Cc1cccc(Nc2nn3c(=O)c4cc5c(cc4nc3s2)OCO5)c1	·	·	·	-2%	·	·
O=C(COC(=O)c1ccccc1Nc1ccccc1)c1ccccc1	35	30*	5%	-4%	-27%	1%
O=C(Nc1ccc(OC(=O)c2ccco2)cc1)c1ccco1	32*	18	-16%	2%	-54%	14µM*
NC(=O)C(CCCCN1CCCCC1)(c1ccccc1)c1ccccc1	·	·	·	-1%	·	·
CCCn1nnc(NC(=S)NC(=O)c2ccccc2OC)n1	·	·	·	0%	5%	·
CCOc1ccc2nc(NC(=O)C3(C)CC3(Br)Br)sc2c1 (configuration not stated)	·	·	·	-5%	·	·
O=C(CCN1CCC(c2cccs2)=N1)c1cccs1	69*	42*	-45%	2%	-3%	2%
Cc1c(C(=O)Nc2cccc(-c3nc4ccccc4s3)c2)oc2ccccc12	·	·	·	-5%	·	·
O=C(CC(c1ccco1)C1CCCCC1=O)c1ccco1 (configuration not stated)	1	-5	-7%	-14%	13%	4%
Cc1ccccc1Cn1c(Oc2ccccc2F)nc2c1c(=O)n(C)c(=O)n2C	·	·	·	2%	·	·
Cc1cc2oc(C(=O)Nc3c(C)n(C)n(-c4ccccc4)c3=O)cc(=O)c2cc1C	·	·	·	1%	·	·
